Screening data: PubChem, National Center for Advancing Translational Sciences (NCATS)
GLP-1R inv ag = qHTS of GLP-1 Receptor Inverse Agonists (Inhibition Mode); Glucagon-like peptide 1 receptor (Homo sapiens), P43220; HEK293 GLP-1R CRE-luciferase, luminescence, 24 h; GLP-1R form is constitutively active; Potency, µM (doses to about 38.3 µM), hits mostly inhibitors; actives 1.6% (n = 410,000); further: nearly all actives have a fitted effect of over 55% in size
Target sequence (P43220 whole entry, looked up): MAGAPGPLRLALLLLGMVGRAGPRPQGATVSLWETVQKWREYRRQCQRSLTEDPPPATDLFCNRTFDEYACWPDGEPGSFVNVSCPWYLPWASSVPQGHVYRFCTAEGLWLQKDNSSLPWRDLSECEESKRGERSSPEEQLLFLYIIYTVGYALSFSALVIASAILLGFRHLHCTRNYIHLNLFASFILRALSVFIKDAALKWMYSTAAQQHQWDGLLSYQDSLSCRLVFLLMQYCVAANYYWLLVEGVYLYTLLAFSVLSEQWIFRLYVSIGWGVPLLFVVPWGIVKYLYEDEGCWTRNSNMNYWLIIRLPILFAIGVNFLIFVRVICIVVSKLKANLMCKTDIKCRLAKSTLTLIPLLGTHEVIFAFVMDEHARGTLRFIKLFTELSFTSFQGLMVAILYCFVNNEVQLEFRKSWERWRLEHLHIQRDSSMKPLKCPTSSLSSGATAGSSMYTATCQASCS
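Stable HEK293 clone (constitutively active GLP-1R + cAMP-response luciferase); 200 cells/uL plated, 12 h pre-culture, compound 24 hr, 37 deg C/5% CO2; detection reagent 12 min RT; luminescence.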
GLP-1R agonist = qHTS of GLP-1 Receptor Agonists; HEK293 GLP-1R CRE-luciferase, luminescence, 4-6 h; cells express a hypersensitive GLP-1R form; actives 0.007% (n = 380,000); AID 624172, 2012; Glucagon-like peptide 1 receptor (Homo sapiens), P43220; Potency, µM (series often up to 45.6 µM), usual class: activators
HEK293 tox = qHTS of GLP-1 Receptor Inverse Agonists: Cytotox Screen. HEK293 cAMP-luciferase reporter cells, luminescence, 24 h. actives 0.13% (n = 410,000). Potency, µM (titrated, usually from 38.3 µM), actives largely listed as inhibitors;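 further: loss of luciferase light is scored as toxicity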
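Seeding density was 200 cells/uL; after overnight-length (12 h) culture, 23 nL compounds went on for 24 h at 37 °C. Readout used a luciferase detection reagent, luminescence taken after 12 min at room temperature.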
BRCA1 expr act = qHTS Assay to Identify Small Molecule Activators of BRCA1 Expression | MCF7-BRCA1-FFLuc reporter, luminescence, 48 h; response scale: scaled: vehicle 0%, 10 µM genistein 100% | Potency, µM (highest dose often 46.1 µM), hits mostly activators | actives 1.1% (n = 380,000) | AID 624202, 2012; further: nearly all actives have a fitted effect of over 80% in size
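MCF7-BRCA1-FFLuc, 2000 cells/well; 2 h attach, 37 °C/5% CO2; compound 48 h; luciferase substrate 15 min; luminescence end-point. Norm. to genistein 10 microM max activation and DMSO; concentration-response curves fitted.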
A number is an active result; 0 = inactive; ? = inconclusive; - = no result given. A selection: hits, their analogues and other compounds. The true share with any hit is near 2.6%. The call rests on the fitted dose curve; in most records, active means well fitted curve in the direction sought with a large enough effect; inconclusive means small, poorly fitted or top-dose-only effect, or another doubt; inactive means no such curve, though single readings can be large; an effect the other way counts as inactive or inconclusive.

SMILES	GLP-1R inv ag	GLP-1R agonist	HEK293 tox	BRCA1 expr act
CCOC(=O)[C@H]1NN=C(C(=O)OC)[C@@H]1c1ccccc1	0	0	0	0
Cc1ccc(C)c(C(=O)COC(=O)c2n[nH]c3ccccc23)c1	10µM	0	0	0
CC1CN(C(NC(=O)c2ccccc2)C(Cl)(Cl)Cl)CC(C)O1 (centres undefined)	0	0	0	0
COC(=O)c1ccc(N=Nc2ccccc2)cc1	0	0	0	10µM
COc1ccc(N/N=C(\C#N)C(=N)N2CCCCC2)cc1	?	0	?	7.94µM
CC(=O)N1CCCN(C(=O)c2ccc3nc(Cc4ccccc4F)oc3c2)CC1	0	0	0	0
O=C(NCC1CCCO1)c1ccc2c3n(nc2c1)-c1ccccc1CO3 (centres undefined)	0	0	0	2.51µM
CC(C)(O)C(=O)N/N=C\c1ccc(OC/C=C/c2ccccc2)cc1	0	0	0	?
COc1ccccc1C(=O)NC(=O)Nc1ccc(-c2cc(C(F)(F)F)nn2-c2ccccc2)cc1	0	-	0	-
Cc1ccc(Nc2nnc(-c3ccc4c(c3)OCO4)o2)c(C)c1	0	0	0	10µM
Cc1cc(C)n(-c2nc3ccccc3nc2N2CCN(c3cccc(C(F)(F)F)c3)CC2)n1	0	-	0	-
O=C(Nc1nnc([C@@H]2C[C@H](O)[C@@H](CO)O2)s1)Nc1ccccc1F	?	0	0	6.3µM
CN(C)Cc1c(O)ccc2cc(-c3nc4ccccc4n3C)c(=O)oc12	0	0	0	12.6µM
O=C(Nc1ccc(Cl)cc1)C1CCCN(c2ncnc3c2nc2n3CCCCC2)C1 (centres undefined)	?	0	0	0
CN(C)CCCN=c1cc(-c2ccccc2)oc2ccc(Cl)cc12	?	0	0	11.2µM
Cn1c(COc2ccccc2Br)nc2ccccc21	0	0	0	6.3µM
O=C(NCCn1cc(SCc2ccc(F)cc2)c2ccccc21)c1c(F)cccc1F	?	0	0	0
O=c1cc(-c2ccccc2Cl)oc2cc(O)cc(O)c12	0	0	0	?
O=C(Nc1ccncc1)Nc1cccc(C(F)(F)F)c1	10µM	0	0	0
CCCSc1nsc(NC(=O)C(c2ccccc2)c2ccccc2)n1	3.16µM	0	?	0
O=C(NCC1CC1)NC(=O)c1ccccc1F	0	0	0	12.6µM
COc1ccccc1CCNC(=O)Cc1c(C)c2c(O)cc(C)cc2oc1=O	0	-	0	-
O=C(O)CC1c2ccccc2CCN1C(=O)Nc1cc(Cl)ccc1Cl (centres undefined)	0	-	0	-
N/C(=N\OC(=O)CSc1ccccc1)c1cccc([N+](=O)[O-])c1	?	0	0	12.6µM
COc1ccc(-c2nc3cccc(C)n3c2Nc2ccc(C)cc2)cc1	-	-	-	0
SMILES	GLP-1R inv ag	GLP-1R agonist	HEK293 tox	BRCA1 expr act
CCN(CC)CCCNC(=O)c1cc(-c2ccc(OC)c(OC)c2)on1	0	-	0	-
CCNc1nc(NC(C)(C)C)nc(SC(C(C)=O)C(C)=O)n1	8.91µM	0	0	0
Cc1cccc(N2CCN(C(=O)Nc3ccc(F)cc3)CC2C)c1 (centres undefined)	?	-	0	-
c1ccc(Oc2cnc3ccccc3n2)cc1	0	0	0	0
Cc1ccc(S(=O)(=O)C=CS(=O)(=O)c2ccc(C)cc2)cc1	0	0	?	0
Oc1ccc(Nc2ncnc3ccccc23)cc1	0	0	0	0
COc1ccc(-c2nc(CN3CCN(Cc4ccccc4)CC3)c(C)o2)cc1	?	0	0	0
Nc1nc(-c2ccc(Cl)cc2)c(S(=O)(=O)c2ccccc2)s1	8.91µM	0	0	0
CSc1ccccc1OCc1cc(C(=O)N(C)Cc2nonc2C)no1	?	0	0	11µM
CCN(CC)CCNCC(O)(c1ccc(Cl)cc1)c1ccc(Cl)cc1	8.91µM	0	0	0
COc1ccc2nc(C)cc(NCc3cccc(C(F)(F)F)c3)c2c1	2.82µM	0	?	0
N/C(=N\OC(=O)c1ccc(Br)cc1)c1ccncc1	0	0	0	4µM
Cc1ccc(C(=O)NCc2ccc3c(c2)CCO3)cc1C	?	0	0	0
CCCCCC(C)N (centres undefined)	-	0	-	-
O=C(Nc1nnc([C@@H]2C[C@H](O)[C@@H](CO)O2)s1)c1cccc2ccccc12	0	0	0	8.9µM
O=C(NNC1=C(C(=O)C(F)(F)F)CCC1)c1cccc(O)c1	?	0	0	0
O=c1cc(CSCc2ccc(Cl)cc2)[nH]c(=O)[nH]1	0	0	0	0
COc1ccccc1CNCc1ccc(C)cc1	0	0	0	0
COc1ccc(OC)c(N(CC(=O)Nc2cccnc2)S(=O)(=O)c2ccc(C)cc2)c1	0	0	0	0
COc1ccc(CCNC(=O)C2CCC(C(C)(C)C)CC2)cc1OC (centres undefined)	10µM	0	0	0
O=C(N=Nc1c(O)[nH]c2ccccc12)Nc1ccccc1	0	0	0	?
O=C(NC1CCCCC1)c1cc(C2CC2)nn1-c1ccccc1	5.62µM	0	0	0
COc1cc(/C=N/N=C2/NC(=O)C(CC(=O)O)S2)ccc1OCc1cccc(Cl)c1 (centres undefined)	0	0	0	11µM
O=C(CNC(=O)c1ccc(Cl)cc1)c1ccc(Cl)cc1	0	0	0	11.2µM
CC(C)NC(=S)NN(c1ccccc1)c1ccccc1	11.2µM	0	0	0
SMILES	GLP-1R inv ag	GLP-1R agonist	HEK293 tox	BRCA1 expr act
COc1ccc(OC(=O)c2cn(-c3cccc(OC)c3)c(=O)c3ccccc23)cc1	?	-	0	-
Cc1cc(Br)ccc1NC(=O)c1cc2c(s1)-c1ccccc1SC2	10µM	-	0	-
CCc1ccc(NC(=O)C2CCCN(S(=O)(=O)c3cccc4cccnc34)C2)cc1 (centres undefined)	?	-	0	-
COC(=O)c1cccc(NC(=S)Nc2ccccc2Cl)c1	0	0	0	0
CC(=O)N(CCCN(C)C)CCC(C)CCC=C(C)C (centres undefined)	4µM	0	0	0
COc1ccc(/C=N/NC(=O)c2cccnc2)cc1CN1CCc2cc(OC)c(OC)cc2C1C (centres undefined)	0	0	0	0
